KB-3-1 tox – KB-3-1 parental cell cytotoxicity. KB-3-1 viability, CellTiter-Glo ATP luminescence, 72 h. Potency, µM (titrated, usually from 46.1 µM), usual class: cytotoxic. 400,000 tested, 1.4% active; further: nearly all actives have a fitted effect of over 60% in size
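Cytotoxicity measured as CellTiter-Glo luminescence after 72 h at 37 C. Compound titrations were pinned onto drug-naive KB-3-1 parental adenocarcinoma cells grown in DMEM with 10% FBS, and normalized data fitted to concentration-response curves.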
KB-V1 MDR tox – kills drug-selected multidrug resistant KB-V1 cells; KB-V1 MDR cells viability, CellTiter-Glo, 72 h; 400,000 tested, 3.4% active; Potency, µM (top dose mostly 46.1 µM), usual class: cytotoxic; further: nearly all actives have a fitted effect of over 60% in size
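KB-V1 MDR subline cells in DMEM (phenol-red free, 10% FBS) exposed to compounds in qHTS concentration series for 72 h at 37 degrees C. Viability read by CellTiter-Glo luminescence; concentration-effect curves fitted after normalization and correction.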
SW480 rereplic – DNA re-replication induction in SW480 cells; AID 624297; 340,000 tested, 1.8% active; SW480 DNA re-replication, Hoechst DNA content imaging, 48 h; Potency, µM (top dose mostly 46.1 µM), most hits filed as activators; further: nearly all actives have a fitted effect of over 55% in size
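Cells (250 per well) received 23 nL compound or DMSO by pin tool and were kept 48 hr at 37 C, 5% CO2. Nuclei were then stained with Hoechst for 40 min and scanned for DNA content.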
MCF10A rerep – DNA re-replication induction in MCF 10a cells. MCF 10A DNA re-replication, Hoechst nuclear intensity, 48 h. Potency, µM (highest dose often 46.1 µM), hits mostly activators. 350,000 tested, 2.9% active; further: nearly all actives have a fitted effect of over 50% in size
Giardia kill – Giardia lamblia killing; Giardia lamblia trophozoite viability; activity change, % at 7.66 µM, hits read low; 340,000 tested, 0.15% active; AID 540267; in the data active means activity change below about -80%; inconclusive means between about -30% and that limit;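 further: parasites exposed to compound for two days anaerobically before the ATP read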
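Luminescence from cellular ATP indicates surviving trophozoites (100 cells/well) following 48 hrs anaerobic compound treatment at 37 deg C; signal develops 15-30 min at room temperature.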
S-ASM inh – blocks human secretory acid sphingomyelinase; P17405; AID 504937; 340,000 tested, 0.006% active; placental ASM, HMU-PC fluorogenic substrate, 60 min; Potency, µM (doses to about 57.5 µM), most hits filed as inhibitors
Target sequence (P17405 47-631 limits assumed): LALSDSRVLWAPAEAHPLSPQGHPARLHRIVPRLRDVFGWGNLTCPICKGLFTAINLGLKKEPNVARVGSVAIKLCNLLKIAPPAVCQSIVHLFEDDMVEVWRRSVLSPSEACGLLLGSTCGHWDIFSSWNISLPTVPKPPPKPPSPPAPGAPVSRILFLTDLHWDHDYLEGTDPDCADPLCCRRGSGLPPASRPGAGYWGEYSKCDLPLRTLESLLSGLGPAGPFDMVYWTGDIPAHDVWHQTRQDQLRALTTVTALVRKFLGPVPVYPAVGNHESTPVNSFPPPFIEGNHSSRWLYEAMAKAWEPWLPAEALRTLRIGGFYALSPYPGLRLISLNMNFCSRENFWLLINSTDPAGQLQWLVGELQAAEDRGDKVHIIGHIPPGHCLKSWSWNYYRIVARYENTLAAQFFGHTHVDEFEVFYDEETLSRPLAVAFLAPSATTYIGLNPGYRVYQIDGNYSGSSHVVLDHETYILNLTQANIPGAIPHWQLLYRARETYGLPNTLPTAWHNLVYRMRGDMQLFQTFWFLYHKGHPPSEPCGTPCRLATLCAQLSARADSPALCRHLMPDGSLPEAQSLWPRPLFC
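Fluorogenic HMU-PC substrate (9 uM final) is turned over by placental ASM in 60 min at 37 C after a 10 min compound preincubation. Reaction ended by alkaline stop (pH 10), with fluorescence read at 386/447 nm.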
Each line names hits and unclear results; the compound was inactive in the other large screens; ! = not confirmed by another sample. An excerpt weighted towards active compounds, which were near 6.9% of everything screened. Unless noted, the call rests on the fitted dose curve; in most records, active means well fitted curve in the direction sought with a large enough effect; inconclusive means small, poorly fitted or top-dose-only effect, or another doubt; inactive means no such curve, though single readings can be large; an effect the other way counts as inactive or inconclusive.

O=C(C#Cc1ccccc1)c1ccc([N+](=O)[O-])cc1	KB-3-1 tox 23µM, KB-V1 MDR tox inconclusive, SW480 rereplic 13µM, MCF10A rerep inconclusive
CN1C(=O)/C(=C/c2cccc([N+](=O)[O-])c2)C(=O)N1c1ccccc1	KB-3-1 tox inconclusive, SW480 rereplic inconclusive, MCF10A rerep inconclusive, Giardia kill inconclusive
CCOC(=O)Nc1ccc2c(c1)N(C(=O)CCN(C)C)c1ccccc1S2	KB-V1 MDR tox inconclusive, MCF10A rerep inconclusive
CCOCCCNC(=O)/C(C#N)=C/c1cc(C)c(O)c(C)c1	SW480 rereplic inconclusive, MCF10A rerep 23µM
O=[N+]([O-])c1cc(CN2CCCC2)ccc1Sc1ccc(Cl)cc1	KB-3-1 tox inconclusive, KB-V1 MDR tox inconclusive, MCF10A rerep 10µM
CCOc1ccc(CNC(=O)c2cc3ccccn3n2)cc1	none (no result: SW480 rereplic, MCF10A rerep, Giardia kill, S-ASM inh)
Cc1ccccc1OCC(O)Cn1c(=N)n(Cc2ccccc2)c2ccccc21 (configuration not stated)	KB-3-1 tox inconclusive, KB-V1 MDR tox inconclusive
O=C(CN1CCC(n2nnc3cc(F)ccc32)CC1)N1CCc2ccccc2C1	KB-V1 MDR tox inconclusive, SW480 rereplic inconclusive, MCF10A rerep 5.2µM
C=CCNC(=O)C1CC(c2cccc(OC)c2)=NO1 (configuration not stated)	none
CCCCNc1c(-c2ccc(SC3CCCCC3)cc2)nc2cnccn12	KB-V1 MDR tox 37µM!, SW480 rereplic inconclusive, MCF10A rerep inconclusive
Cc1cc(C)cc(C(=O)Nc2cccc(-c3nc4ncccc4o3)c2C)c1	none (no result: SW480 rereplic, MCF10A rerep, Giardia kill, S-ASM inh)
c1ccc(-c2c[n+]3c(n2-c2ccccc2)CCC3)cc1	KB-3-1 tox inconclusive
COc1ccccc1C(CNC(=O)C(CCSC)NC(=O)c1ccccc1Cl)N1CCCC1 (configuration not stated)	SW480 rereplic inconclusive
CCc1ccc(-c2cc(C)no2)cc1S(=O)(=O)N1CCN(c2ccc(F)cc2)CC1	KB-3-1 tox inconclusive, KB-V1 MDR tox 12µM, SW480 rereplic inconclusive
Cc1cc(C)cc(OCCNC(=O)c2cc(S(=O)(=O)N3CCOCC3)ccc2F)c1	KB-3-1 tox 23µM, KB-V1 MDR tox inconclusive, SW480 rereplic inconclusive
COc1ccc(-c2coc3cc4oc(=O)cc(C)c4cc23)cc1F	KB-V1 MDR tox inconclusive, SW480 rereplic inconclusive, MCF10A rerep 5.17µM
COC(=O)c1cc(-c2c(C)oc3cc(O)ccc3c2=O)c(C)o1	none
O=C(NCc1ccco1)c1sc(=S)n2c1[nH]c(=O)c1ccccc12	KB-3-1 tox inconclusive, KB-V1 MDR tox 21µM, MCF10A rerep inconclusive
Cc1ccccc1C(=O)Nc1nnc(SCC(=O)NCc2ccco2)s1	SW480 rereplic inconclusive, Giardia kill inconclusive
O=C(NNC1=Nc2cccc3cccc1c23)c1ccc(Br)cc1	KB-3-1 tox inconclusive, SW480 rereplic 18µM, MCF10A rerep 15µM
O=C(NCCc1ccc(Cl)cc1)C(=O)NCC(c1ccco1)S(=O)(=O)c1ccc(Cl)cc1 (configuration not stated)	KB-3-1 tox inconclusive (no result: SW480 rereplic, MCF10A rerep, Giardia kill, S-ASM inh)
CC1(C)C2CCC1(C)C(SC(=N)N)C2 (configuration not stated)	KB-V1 MDR tox 18.4µM, SW480 rereplic inconclusive
COCCNc1c2c(nc3c(-c4ccccc4)c(C)nn13)CCCC2	KB-V1 MDR tox inconclusive
CCOC(=O)C1=C(Nc2ccc(OC)cc2)C(N)=NC1=N	KB-3-1 tox inconclusive, KB-V1 MDR tox 1.8µM (no result: SW480 rereplic, MCF10A rerep, Giardia kill, S-ASM inh)
COc1cc(-c2nc3n(n2)C(c2ccc(F)cc2)C2=C(CCCC2=O)N3)cc(OC)c1OC (configuration not stated)	none
COC(=O)c1sc(NC(=S)NC(=O)c2ccccc2C)nc1C	KB-V1 MDR tox inconclusive
c1ccc(Nc2cc(-c3ccccc3)nc3ncnn23)cc1	KB-V1 MDR tox 15µM, SW480 rereplic inconclusive, MCF10A rerep inconclusive
CN(C)c1ccc(Cn2ccc3ccccc32)cc1	none (no result: SW480 rereplic, MCF10A rerep, Giardia kill, S-ASM inh)
CC(C)c1ccc(/C=N/NC(=O)c2cc(-c3cccc([N+](=O)[O-])c3)n[nH]2)cc1	KB-3-1 tox inconclusive, MCF10A rerep 18µM
O=C(Cn1c(=O)ccc2cc(S(=O)(=O)N3CCCC3)ccc21)Nc1ccc(Cl)cc1	none (no result: SW480 rereplic, MCF10A rerep, Giardia kill, S-ASM inh)
Cc1nn2c(N3CCCC3)c3c(nc2c1-c1ccccc1)CCC3	KB-V1 MDR tox inconclusive, SW480 rereplic 18.4µM
Cc1cccc2cc(C(c3nnnn3CC3CCCO3)N3CCCc4ccccc43)c(=O)[nH]c12 (configuration not stated)	KB-V1 MDR tox 18µM
CCCC(=O)N1CCN(c2nc3ccc(Cl)cc3s2)CC1	KB-3-1 tox 18µM, KB-V1 MDR tox inconclusive, MCF10A rerep inconclusive
COCCNC(=O)Nc1ccc2nc(-c3cccs3)c(-c3cccs3)nc2c1	SW480 rereplic inconclusive, MCF10A rerep 23µM
O=C(NC1CCCCC1)C(c1cccnc1)N(C(=O)CCl)c1cccc(Cl)c1 (configuration not stated)	KB-3-1 tox 23µM, KB-V1 MDR tox 21µM, SW480 rereplic 4.1µM, MCF10A rerep 13µM
COc1ccc2c(c1)CC/C(=C/c1ccncc1)C2=O	KB-3-1 tox inconclusive, KB-V1 MDR tox inconclusive, SW480 rereplic inconclusive, MCF10A rerep inconclusive (no result: S-ASM inh)
COc1cccc(C(c2c(N)[nH]c(=S)[nH]c2=O)c2c(N)[nH]c(=S)[nH]c2=O)c1	SW480 rereplic 5.17µM
CCOC(=O)C1=CC[C@@H](c2cccc(C)c2)N(S(=O)(=O)c2ccc(C)cc2)[C@H]1C(=O)OCC	KB-3-1 tox inconclusive, KB-V1 MDR tox inconclusive, MCF10A rerep inconclusive
COc1ccc(C2CC(c3cccs3)=NN2C(=O)CSc2nncn2C)cc1OC (configuration not stated)	KB-V1 MDR tox inconclusive, MCF10A rerep 4.61µM
O=C(Nc1ccc2nc(-c3ccco3)c(-c3ccco3)nc2c1)N1CCCCCC1	KB-V1 MDR tox inconclusive, SW480 rereplic inconclusive, MCF10A rerep 18µM
Cc1nc(SCc2ccc(OCCC(C)C)cc2)n[nH]1	SW480 rereplic 23µM
O=C(Nc1ccc(O)c2c(=O)cc(-c3ccccc3Cl)oc12)c1cc(Cl)cc(Cl)c1	none (no result: KB-3-1 tox, KB-V1 MDR tox, SW480 rereplic, MCF10A rerep, S-ASM inh)
Cc1ccc(S(=O)(=O)N2CCOCC2)cc1NC(=O)CSc1nc2ccccc2c(=O)n1Cc1ccccc1	KB-V1 MDR tox 8.2µM
CCCCC(=O)NC(c1ccccc1Cl)c1ccc2cccnc2c1O (configuration not stated)	KB-3-1 tox inconclusive, KB-V1 MDR tox inconclusive, SW480 rereplic inconclusive, MCF10A rerep inconclusive
COc1cc(S(=O)(=O)N2CCC(O)(c3cccc(C(F)(F)F)c3)CC2)ccc1-n1cnnn1	KB-V1 MDR tox inconclusive, SW480 rereplic inconclusive, MCF10A rerep 7.31µM
COc1ccccc1N(C)S(=O)(=O)c1ccc(C)c(C(=O)NC(C)c2ccccn2)c1 (configuration not stated)	KB-V1 MDR tox 9.2µM
O=C(COC(=O)c1cc([N+](=O)[O-])ccc1N1CCOCC1)Nc1ccc(Cl)cn1	KB-3-1 tox inconclusive, KB-V1 MDR tox 13µM, SW480 rereplic inconclusive, MCF10A rerep inconclusive
CNC1=CN(O)C(c2ccccc2)=c2cc(Cl)ccc2=N1	none (no result: KB-3-1 tox, KB-V1 MDR tox, Giardia kill, S-ASM inh)
Cn1nccc1NS(=O)(=O)c1ccc(NC(=O)C(F)(F)F)cc1	SW480 rereplic 2.91µM
O=C(CCN1CCOCC1)c1ccc(Br)cc1	SW480 rereplic inconclusive, MCF10A rerep 9.2µM
Cc1cccc2cc(C(c3nnnn3CC3CCCO3)N3CCc4ccccc4C3)c(=O)[nH]c12 (configuration not stated)	KB-V1 MDR tox inconclusive
CCC(C)(C)n1nnnc1CN(Cc1ccco1)Cc1cc2cc3c(cc2[nH]c1=O)OCO3	KB-V1 MDR tox inconclusive

Screening data from PubChem.
